Inconclusive results are not listed. Entries that show only a call come without a potency. Activity calls are given as the source filed them. Calls come from the whole dose curve; as a rule, active = well fitted curve in the direction sought with a large enough effect in the repeat runs; inconclusive = weak or mixed curves; inactive = no such curve, though single readings can be large; an effect the other way counts as inactive or inconclusive.
Legend:
[1] = target: Cytochrome P450 2C9 (Homo sapiens) (UniProt P11712); test: Cytochrome P450 Family 2 Subfamily C Member 9 (CYP2C9) small molecule antagonists: luciferase reporter qHTS assay (AID 1671198); conditions: P450-Glo CYP2C9 enzyme assay, luciferin luminescence; series mostly up to 115 µM; note: potency is the fitted concentration of half-maximal effect
Outline: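 CYP2C9 activity was measured with a P450-Glo proluciferin substrate. Enzyme–substrate mix was held with compound for 10 min at room temperature, then NADPH regeneration solution was added for 1 h at 37C. Luciferin product was read as luminescence.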

[2] = target: Cytochrome P450 1A2 (Homo sapiens) (UniProt P05177); test: Cytochrome P450 Family 1 Subfamily A Member 2 (CYP1A2) small molecule antagonists: luciferase reporter qHTS assay (AID 1671199); conditions: P450-Glo CYP1A2 enzyme, luciferin luminescence, 1 h; series mostly up to 53 µM; note: potency is the fitted concentration of half-maximal effect
Outline: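 P450-Glo CYP1A2, 1536-well qHTS: enzyme/proluciferin substrate + cpd (DMSO), 10 min RT; NADPH regen, 1 h RT; detection reagent, 20 min; luminescence, RLU.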

[3] = target: Voltage-gated inwardly rectifying potassium channel KCNH2 (Homo sapiens) (UniProt Q12809); test: Human Ether-a-go-go-Related Gene (hERG) channel small molecule antagonists: fluorescence cell-based qHTS assay (AID 1671200); conditions: hERG-U2OS cells, FluxOR thallium flux fluorescence; series mostly up to 76.8 µM;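 note: hERG-expressing U2OS cells given a thallium stimulus after FluxOR II dye loading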
Outline: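 Fluorescence at 540 nm emission (480 nm excitation) was recorded kinetically for 2 min at 1-second intervals once the thallium-containing stimulus reached cells previously loaded with FluxOR II dye.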

[4] = target: Cytochrome P450 3A4 (Homo sapiens) (UniProt P08684); test: Cytochrome P450 Family 3 Subfamily A Member 4 (CYP3A4) small molecule antagonists: luciferase reporter qHTS assay (AID 1671201); conditions: P450-Glo CYP3A4 enzyme, luciferin luminescence, 1 h; series mostly up to 115 µM; note: potency is the fitted concentration of half-maximal effect
Outline: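 qHTS, 1536-well. CYP3A4 + proluciferin substrate, cpd 10 min RT → NADPH regen 1 h RT → detection reagent 20 min → luminescence (RLU). Ketoconazole positive control.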
Note: nearly all actives have a fitted effect of over 50% in size.

Sequence of Cytochrome P450 1A2 (Homo sapiens) (P05177 whole entry, looked up): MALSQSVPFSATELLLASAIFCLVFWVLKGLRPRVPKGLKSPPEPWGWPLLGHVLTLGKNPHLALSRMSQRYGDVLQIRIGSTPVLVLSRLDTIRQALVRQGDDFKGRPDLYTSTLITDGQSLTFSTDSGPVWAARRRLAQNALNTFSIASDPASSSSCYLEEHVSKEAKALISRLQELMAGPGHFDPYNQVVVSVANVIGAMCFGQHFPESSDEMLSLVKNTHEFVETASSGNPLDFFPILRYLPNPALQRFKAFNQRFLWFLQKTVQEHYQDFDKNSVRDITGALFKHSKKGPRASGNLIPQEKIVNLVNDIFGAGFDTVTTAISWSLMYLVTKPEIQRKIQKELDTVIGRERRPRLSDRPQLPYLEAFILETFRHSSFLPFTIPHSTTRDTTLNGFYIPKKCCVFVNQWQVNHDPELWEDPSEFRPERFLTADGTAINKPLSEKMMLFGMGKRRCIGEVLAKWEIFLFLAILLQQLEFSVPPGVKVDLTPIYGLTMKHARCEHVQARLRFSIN
Sequence of Voltage-gated inwardly rectifying potassium channel KCNH2 (Homo sapiens) (Q12809 whole entry, looked up): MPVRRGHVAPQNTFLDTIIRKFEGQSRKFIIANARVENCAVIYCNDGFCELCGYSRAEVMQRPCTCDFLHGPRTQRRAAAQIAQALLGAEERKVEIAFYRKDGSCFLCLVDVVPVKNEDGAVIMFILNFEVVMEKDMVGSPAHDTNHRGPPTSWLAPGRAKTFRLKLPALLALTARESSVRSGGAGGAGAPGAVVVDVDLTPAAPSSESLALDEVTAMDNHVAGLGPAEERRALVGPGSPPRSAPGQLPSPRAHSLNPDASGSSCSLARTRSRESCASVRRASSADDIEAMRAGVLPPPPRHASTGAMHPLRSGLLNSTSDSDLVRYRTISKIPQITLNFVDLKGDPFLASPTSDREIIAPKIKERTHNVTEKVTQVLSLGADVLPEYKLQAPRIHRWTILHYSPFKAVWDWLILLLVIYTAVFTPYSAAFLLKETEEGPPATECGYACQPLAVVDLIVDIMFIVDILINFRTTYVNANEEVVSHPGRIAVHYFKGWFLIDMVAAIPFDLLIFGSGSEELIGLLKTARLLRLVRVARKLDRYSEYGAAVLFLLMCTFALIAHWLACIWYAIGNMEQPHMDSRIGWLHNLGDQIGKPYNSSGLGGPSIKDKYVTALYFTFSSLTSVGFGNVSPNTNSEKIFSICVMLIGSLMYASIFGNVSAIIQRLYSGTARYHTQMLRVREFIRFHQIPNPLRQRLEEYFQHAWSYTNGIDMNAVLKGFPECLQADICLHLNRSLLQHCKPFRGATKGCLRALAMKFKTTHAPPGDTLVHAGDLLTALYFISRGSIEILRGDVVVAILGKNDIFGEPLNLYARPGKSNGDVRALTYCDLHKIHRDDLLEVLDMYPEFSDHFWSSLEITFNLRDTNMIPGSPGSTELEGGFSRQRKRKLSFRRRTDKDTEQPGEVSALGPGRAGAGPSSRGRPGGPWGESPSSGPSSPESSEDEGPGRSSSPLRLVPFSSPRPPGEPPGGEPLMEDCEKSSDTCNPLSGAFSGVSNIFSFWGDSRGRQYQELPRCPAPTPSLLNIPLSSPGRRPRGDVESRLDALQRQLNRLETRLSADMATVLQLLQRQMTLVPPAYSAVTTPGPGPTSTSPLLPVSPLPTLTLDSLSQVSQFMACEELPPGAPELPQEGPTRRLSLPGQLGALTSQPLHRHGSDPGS
Sequence of Cytochrome P450 3A4 (Homo sapiens) (P08684 whole entry, looked up): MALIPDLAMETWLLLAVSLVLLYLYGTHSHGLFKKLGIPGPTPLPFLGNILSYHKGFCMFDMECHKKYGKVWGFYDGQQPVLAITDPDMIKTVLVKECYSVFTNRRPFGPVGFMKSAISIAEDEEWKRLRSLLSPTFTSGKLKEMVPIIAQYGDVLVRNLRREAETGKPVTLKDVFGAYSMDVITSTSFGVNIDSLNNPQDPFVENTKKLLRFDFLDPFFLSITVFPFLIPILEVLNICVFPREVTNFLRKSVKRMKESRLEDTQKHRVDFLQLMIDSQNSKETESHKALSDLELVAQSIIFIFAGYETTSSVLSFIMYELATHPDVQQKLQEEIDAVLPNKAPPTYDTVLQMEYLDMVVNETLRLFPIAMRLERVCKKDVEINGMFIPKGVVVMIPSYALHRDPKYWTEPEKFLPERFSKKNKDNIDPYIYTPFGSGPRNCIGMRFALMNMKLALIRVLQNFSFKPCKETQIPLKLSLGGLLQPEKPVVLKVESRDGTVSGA
Sequence of Cytochrome P450 2C9 (Homo sapiens) (P11712 whole entry, looked up): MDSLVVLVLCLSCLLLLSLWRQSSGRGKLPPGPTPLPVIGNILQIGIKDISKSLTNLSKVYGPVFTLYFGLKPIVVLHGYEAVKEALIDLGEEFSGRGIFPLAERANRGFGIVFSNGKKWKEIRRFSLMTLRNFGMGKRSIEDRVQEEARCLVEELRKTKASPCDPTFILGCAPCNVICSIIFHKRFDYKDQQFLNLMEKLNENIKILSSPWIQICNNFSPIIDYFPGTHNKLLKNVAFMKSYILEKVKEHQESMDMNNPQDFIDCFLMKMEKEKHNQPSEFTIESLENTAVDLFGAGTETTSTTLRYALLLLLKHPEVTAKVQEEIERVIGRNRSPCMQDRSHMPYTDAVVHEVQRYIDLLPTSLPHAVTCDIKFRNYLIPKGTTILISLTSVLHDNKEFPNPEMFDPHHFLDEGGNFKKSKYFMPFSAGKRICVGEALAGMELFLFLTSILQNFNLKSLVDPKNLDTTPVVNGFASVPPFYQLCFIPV

Compound | Potency [1] | Potency [2] | Potency [3] | Potency [4]
CCC(Cl)CCC(Cl)C(Cl)CC(Cl)C(Cl)C(Cl)CCl (centres undefined) | inactive | inactive | inactive | inactive
CN(C)CCN(Cc1ccsc1)c1ccccn1 | inactive | inactive | – | inactive
Cc1ccc(N=Nc2c(O)c(C(=O)O)cc3ccccc23)c(S(=O)(=O)O)c1 | 34.5 µM (active) | inactive | inactive | inactive
C=CCOc1ccccc1OCC(O)CNC(C)C (centres undefined) | inactive | 10.2 µM (active) | inactive | inactive
COC(C)(C)CCO | inactive | inactive | inactive | inactive
CN(C)c1ccc(C(c2ccccc2)c2ccc(N(C)C)cc2)cc1 | 1.42 µM (active) | 14.2 µM (active) | inactive | 4.48 µM (active)
O=[N+]([O-])c1ccc2[nH]ncc2c1 | inactive | 31.7 µM (active) | inactive | inactive
O=C(O)C1(C(=O)Nc2ccc(Cl)cc2Cl)CC1 | 15.9 µM (active) | 39.9 µM (active) | inactive | inactive
O=C(O)c1nc(Cl)c(Cl)c(Cl)c1Cl | 39.9 µM (active) | – | inactive | inactive
OCCNCc1ccccc1 | inactive | – | – | inactive
CC1=CCCC(C)(C)C12CCC(C)O2 (centres undefined) | 79.6 µM (active) | – | inactive | 79.6 µM (active)

Source: PubChem BioAssay (Tox21)
